Data from the supplement of paper PMC10498489.
Out of some 2,300 compounds screened, about 330 (14%) showed activity. Only a sample is shown. A number with no mark means an inactive call.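 Rule for the calls: active = median modified Z-score above 1.96; inactive = 1.96 or below.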

Test system: HepG2 Srxn1-GFP reporter cells (+30 nM CDDO-Me)
Assay: Srxn1-GFP intensity median modified Z-score relative to plate median; higher = stronger NRF2 / oxidative stress reporter activation, active = hit call of the paper
Settings: 10 µM; exposure time: 24h
Outline: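 Per-cell cytoplasmic GFP was measured on confocal images of formaldehyde-fixed, Hoechst-stained HepG2 Srxn1-GFP BAC reporter cells, excluding images with fewer than 100 cells. Before this, the cells (20,000 per well, 96-well plates) were co-exposed for 24 h to compound at 10 μM and an NRF2 activator at 30 nM with ≤0.1% DMSO, in three replicate plates. Each value is the median over replicates of the per-plate modified Z-score of GFP intensity. That score was scaled with 1.4826 × median absolute deviation.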

In order of falling “Srxn1-GFP intensity median modified Z-score” value:
1. C=CCn1c(C(C)Oc2ccc(OCC)cc2)nnc1N1CCC(C(=O)OC)CC1 (configuration not stated)  1.58
2. CC(C)=CCC/C(C)=C/CC/C(C)=C/CO [euspeclibcmpd2192]  1.35
3. O=S(=O)(c1ccc(Cl)nc1)N(CC1CCCO1)C1CCSC1 (configuration not stated)  1.21
4. Cc1ccc(-c2nc(CSc3nc(C)c(C)n3CC3CCCO3)co2)c(C)c1 (configuration not stated)  1.14
5. O=C(c1ccccc1)c1ccc(Cl)cc1O  1.14
6. CCC[C@@H]1C[C@@H](C(=O)N[C@@H]([C@H]2O[C@H](SC)[C@H](O)[C@@H](O)[C@H]2O)[C@@H](C)O)N(C)C1  1.1
7. CCN(C(=O)COC(=O)C1=NNC(=O)CC1)C1CCS(=O)(=O)C1 (configuration not stated)  1.01
8. CCO[C@@]1(C)C[C@H]1NC(=O)N[C@@H]1C[C@@H]1C(F)F  0.985
9. N=c1[nH]c(N)ccc1N=Nc1ccccc1 [euspeclibcmpd230]  0.85
10. O=C1C[C@@H](c2ccc(O)cc2)Oc2cc(O)cc(O)c21 [euspeclibcmpd1328]  0.815
11. O=C(O)C1=C(CCO)O[C@@H]2CC(=O)N12 [euspeclibcmpd2294]  0.746
12. C[C@]12CCC(=O)CC1=CC=C1C2CC[C@@]2(C)C1CC[C@@]21CCC(=O)O1 (some centres not stated) [euspeclibcmpd726]  0.642
13. CN(C/C=C/c1ccccc1)Cc1cccc2ccccc12 [euspeclibcmpd791]  0.553
14. CCOc1cc2c(cc1/C=C/C(=O)N(C)C(C)c1ccc(-n3cncn3)cc1)OC(C)C2 (configuration not stated)  0.413
15. CCC(=O)c1c(O)cc(O)cc1O [euspeclibcmpd1034]  0.366
16. O=C(O)CCC(=O)Nc1ccc(S(=O)(=O)N=c2[nH]ccs2)cc1 [euspeclibcmpd428]  0.358
17. CC1CC(=O)NN=C1c1ccc(NN=C(C#N)C#N)cc1 (configuration not stated) [euspeclibcmpd481]  0.356
18. COc1cc(Cc2c[nH]c(=N)[nH]c2=N)cc(OC)c1OC [euspeclibcmpd310]  0.316
19. CN1CCC(=C2c3ccccc3Sc3ccccc32)CC1 [euspeclibcmpd1250]  0.25
20. CCOC(=O)NN=c1[nH]ncc2ccccc12 [euspeclibcmpd1066]  0.23
21. CC1(C)O[C@@H]2[C@@H](CO[C@@]3(COS(N)(=O)=O)OC(C)(C)O[C@@H]23)O1 [euspeclibcmpd870]  0.206
22. NC[C@H]1O[C@H](O[C@H]2[C@H](O)[C@@H](O[C@H]3O[C@H](CO)[C@@H](O)[C@H](N)[C@H]3O)[C@H](N)C[C@@H]2N)[C@H](N)[C@@H](O)[C@@H]1O [euspeclibcmpd351]  0.19
23. NC(=O)C1CCCN1C(=O)C(Cc1c[nH]cn1)NC(O)c1ccc(O)[nH]1 (configuration not stated) [euspeclibcmpd919]  0.145
24. CCN(CC)CCOC(=O)C(c1ccccc1)C1CCCCC1 (configuration not stated) [euspeclibcmpd1055]  0.0961
25. COc1cc(O)c2c(=O)cc(-c3ccc(O)cc3)oc2c1 [euspeclibcmpd2253]  0.0845
26. CN1C2CC[C@H]1C[C@@H](OC(=O)C(O)c1ccccc1)C2 (some centres not stated) [euspeclibcmpd2075]  0.0546
27. CN1CCC(=C2c3ccccc3CCc3sccc32)CC1 [euspeclibcmpd488]  0.0303
28. O=C(CCCN1CCN(c2ccccn2)CC1)c1ccc(F)cc1 [euspeclibcmpd1317]  0.00738
29. CC(C)=CCC/C(C)=C/CC/C(C)=C/CC/C(C)=C/CC/C(C)=C/CC/C(C)=C/CC/C(C)=C/CC/C(C)=C/CC/C(C)=C/CO [euspeclibcmpd1640]  -0.00439
30. COc1ccccc1O [euspeclibcmpd1265]  -0.0107
31. CCN(CC)CCOCCOC(=O)C1(c2ccccc2)CCCC1 [euspeclibcmpd389]  -0.0174
32. CC1C(=NC(=O)C(NOC(C)(C)C(=O)O)c2csc(=N)[nH]2)C(=O)N1S(=O)(=O)O (configuration not stated) [euspeclibcmpd708]  -0.0945
33. CCC(C)C(=O)O[C@H]1C[C@@H](C)C=C2C=C[C@H](C)[C@H](CC[C@@H]3C[C@@H](O)CC(=O)O3)[C@H]21 (some centres not stated) [euspeclibcmpd875]  -0.147
34. O=C1CC(c2ccc(O)cc2)Oc2ccccc21 (configuration not stated) [euspeclibcmpd2144]  -0.183
35. Cc1ccc2c(Cl)cc(Cl)c(O)c2n1 [euspeclibcmpd1014]  -0.191
36. O=C(O)C1[C@H]2C[C@H]3c4[nH]c5ccccc5c4CCN3C[C@@H]2CC[C@@H]1O (some centres not stated) [euspeclibcmpd1655]  -0.233
37. CCCC[C@@H](CC)COC(=O)c1ccccc1O [euspeclibcmpd865]  -0.26
38. N=c1[nH]c(C(CCC(=O)O)C(=O)N=C2C(=O)N3C(C(=O)O)=CCS[C@H]23)cs1 (some centres not stated) [euspeclibcmpd717]  -0.318
39. CCOc1ccc(C(=O)c2ccc(OC)c(O)c2O)cc1 [euspeclibcmpd1975]  -0.333
40. O=C(CCc1ccc(O)cc1)c1c(O)cc(O)cc1O[C@@H]1O[C@H](CO)[C@@H](O)[C@H](O)[C@H]1O [euspeclibcmpd1493]  -0.343
41. Oc1cccc2[nH]ccc12 [euspeclibcmpd2031]  -0.358
42. N=C(N)NCCCC(N)C(=O)O (configuration not stated) [euspeclibcmpd695]  -0.363
43. Cc1c(C)c(O)c(C(=CCCCCC(=O)O)c2ccccc2)c(C)c1O [euspeclibcmpd470]  -0.366
44. CC(=O)O[C@H]1CC[C@]2(C)C3CC[C@@]4(C)C(CC5O[C@@]6(CCC(C)CO6)[C@@H](C)C54)C3CC[C@@H]2C1 (some centres not stated) [euspeclibcmpd1531]  -0.369
45. COc1cc(O)cc(OC)c1OC [euspeclibcmpd1601]  -0.369
46. CC1(O)CCOC(=O)C1 (configuration not stated) [euspeclibcmpd1666]  -0.384
47. NC[C@H]1O[C@H](O[C@H]2C(O[C@@H]3O[C@H](CO)[C@@H](O)[C@H]3O)[C@@H](O)[C@H](N)C[C@@H]2N)[C@H](N)[C@@H](O)[C@@H]1O (some centres not stated) [euspeclibcmpd1069]  -0.384
48. CC1=C(/C=C/C(C)=C/C=C/C(C)=C/C=C/C=C(C)/C=C/C=C(C)/C=C/C2=C(C)C(=O)CCC2(C)C)C(C)(C)CCC1=O [euspeclibcmpd1669]  -0.405
49. COc1c(O)cc(O)cc1O [euspeclibcmpd1393]  -0.431
50. C[C@](N)(Cc1ccc(O)c(O)c1)C(=O)O [euspeclibcmpd194]  -0.447
51. C[C@H]1O[C@H](OC[C@@H]2O[C@H](Oc3c(-c4ccc(OCCO)c(OCCO)c4)oc4cc(OCCO)cc(O)c4c3=O)[C@@H](O)[C@H](O)[C@H]2O)[C@@H](O)[C@@H](O)[C@@H]1O [euspeclibcmpd1205]  -0.542
52. CCCC1O[C@@H]2CC3C4CC=C5CC(=O)C=CC5(C)C4[C@@H](O)CC3(C)[C@]2(C(=O)CO)O1 (some centres not stated) [euspeclibcmpd352]  -0.649
53. Cc1c(C(=O)O)c(O)cc2c(O)c3c(O)c(O)c(C4O[C@H](CO)[C@@H](O)[C@H](O)C4=O)c(O)c3c(O)c12 (some centres not stated) [euspeclibcmpd1436]  -0.693
54. c1ccc2c(CC3=NCCN3)cccc2c1 [euspeclibcmpd204]  -0.697
55. CC(C)N=c1nccc[nH]1 [euspeclibcmpd1194]  -0.779
56. CC[C@@H](CO)NCCN[C@@H](CC)CO [euspeclibcmpd120]  -0.816
57. NCCc1ccc(O)c(O)c1 [euspeclibcmpd2150]  -1.01
58. NC(Cc1ccc(O)c(O)c1)C(=O)O (configuration not stated) [euspeclibcmpd949]  -1.39

O=C1CC(c2ccccc2)Oc2ccccc21 (configuration not stated) [euspeclibcmpd1376] was tested, and the “Srxn1-GFP intensity median modified Z-score” value was 3.07 (active).
With O=C(CCc1ccc(O)cc1)c1c(O)cc(O)cc1O [euspeclibcmpd1518] the “Srxn1-GFP intensity median modified Z-score” value was 16.3 (active).
CN1CCC(=C2c3ccccc3C=Cc3ccccc32)CC1 [euspeclibcmpd890] was tested, and the “Srxn1-GFP intensity median modified Z-score” value was 7.54 (active).
In the case of Cn1c(SC2CCCCC2=O)nnc1-c1cccc(Br)c1 (configuration not stated), the “Srxn1-GFP intensity median modified Z-score” value was 4.66 (active).
With CN(C/C=C/C#CC(C)(C)C)Cc1cccc2ccccc12 [euspeclibcmpd767] the “Srxn1-GFP intensity median modified Z-score” value was 3.24 (active).
In the case of CC(C)=CCC/C(C)=C/CO [euspeclibcmpd1453], the “Srxn1-GFP intensity median modified Z-score” value was 2.94 (active).
For Oc1oc(O)c2c1C1CCC2O1 [euspeclibcmpd1748], the “Srxn1-GFP intensity median modified Z-score” value was 3 (active).
In the case of COc1c2ccoc2nc2c(OC)c(OCC(O)C(C)(C)O)ccc12 (configuration not stated) [euspeclibcmpd1658], the “Srxn1-GFP intensity median modified Z-score” value was 26 (active).
In the case of CCN(CC)CCOC(=O)C1(C2CCCCC2)CCCCC1 [euspeclibcmpd90], the “Srxn1-GFP intensity median modified Z-score” value was 2.86 (active).
For COc1c(O)cccc1O [euspeclibcmpd1665], the “Srxn1-GFP intensity median modified Z-score” value was 3.35 (active).
For COc1cccc(O)c1O [euspeclibcmpd1624], the “Srxn1-GFP intensity median modified Z-score” value was 10.7 (active).
For Oc1c(Cl)cc(Cl)c(Cl)c1Cc1c(O)c(Cl)cc(Cl)c1Cl [euspeclibcmpd146], the “Srxn1-GFP intensity median modified Z-score” value was 44.1 (active).
With COC(=O)[C@H]1[C@H]2C[C@@H]3c4[nH]c5cc(OC)ccc5c4CCN3C[C@H]2C[C@@H](OC(=O)c2cc(OC)c(OC)c(OC)c2)[C@@H]1OC [euspeclibcmpd2385] the “Srxn1-GFP intensity median modified Z-score” value was 6.53 (active).
NCCc1ccc(O)c(O)c1 [euspeclibcmpd2286] was tested, and the “Srxn1-GFP intensity median modified Z-score” value was 9.36 (active).
